We go through eight compounds from PubChem BioAssay.

The subject of test [1] is Human papillomavirus type 1a protein E7 (residues 44-93). Description: HPV1a E7 fragment binders on microarrays, primary screen, biochemical, small-molecule microarray, residues 44-93, 635 nm fluorescence (AID 1108).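 Also: E7 fragment applied at 1 µg/mL in TBST for 1 h at 4 C; score combines spot fluorescence with its signal to noise ratio.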 The note with it: small-molecule microarray binding, fluorescence 635 nm; higher = more signal.
Test [2] can be described thus: modulators of HCV replicon luciferase signal, primary screen, HCV replication inhibitor project, Huh7 cells, luciferase reporter (AID 1109).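 Also: huh7 hepatoma cells harbouring a luciferase neomycin HCV replicon reporter; luciferase luminescence as measure of HCV replicon replication; test concentration not given here.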 The following applies: 48 h, higher = more signal.
Test [3] deals with Left-right determination factor 2 (Homo sapiens) (UniProt O00292). Kind of test: LEFTY2 binders on small-molecule microarrays, primary screen, biochemical, small-molecule microarray, 635 nm fluorescence scan (AID 1110). The note with it: LEFTY2 binding, higher = more signal.
Left-right determination factor 2 (Homo sapiens), sequence (O00292 whole entry, looked up): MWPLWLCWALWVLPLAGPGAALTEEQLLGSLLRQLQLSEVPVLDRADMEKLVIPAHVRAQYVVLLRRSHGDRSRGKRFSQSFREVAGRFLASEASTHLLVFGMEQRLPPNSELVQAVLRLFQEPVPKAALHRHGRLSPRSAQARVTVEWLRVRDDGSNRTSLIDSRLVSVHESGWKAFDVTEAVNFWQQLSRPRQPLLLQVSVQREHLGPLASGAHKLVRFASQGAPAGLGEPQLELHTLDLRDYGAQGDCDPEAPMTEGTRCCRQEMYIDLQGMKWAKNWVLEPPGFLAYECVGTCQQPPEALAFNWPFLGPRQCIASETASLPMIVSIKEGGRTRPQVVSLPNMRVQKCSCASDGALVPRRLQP
In test [4] the target is Calmodulin-1 (Homo sapiens) (UniProt P0DP23). Description: CALM1 binders on microarrays, EGTA buffer, profiling panel, biochemical, small-molecule microarray, Cy5-labelled CALM1 (AID 1111).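 Also: labelled calmodulin applied in Tris saline Tween buffer holding calcium plus EGTA and DTT.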 The note with it: Cy5-CALM1 binding fluorescence, higher = more signal.
Test [5] shares this target. Kind of test: calcium-bound CALM1 binders on microarrays, profiling panel, artefact control for SMM control-protein annotation, biochemical, small-molecule microarray, Cy5-labelled CALM1, plus calcium (AID 1112).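 Also: score merges spot fluorescence with signal to noise from triplicate slides.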 The following applies: Cy5-CALM1 binding fluorescence, higher = more signal.
Test [6] is described as follows: small-molecule microarray binders of probe aWnt5a, primary screen, biochemical, biotinylated probe, 635/667 nm fluorescence (AID 1113).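 Also: score merges 667 nm fluorescence intensity with signal-to-noise per printed feature.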 The note with it: higher = more signal.
Test [7] in a line: small-molecule microarray binders of probe aShh, primary screen, biochemical, biotinylated probe, 635/667 nm fluorescence (AID 1114).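 Also: probe is biotin-labelled aShh protein from a stem cell growth factor screen; measures binding of labelled protein to compounds printed on the slide; score merges feature fluorescence at 667 nm with signal-to-noise.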 The note with it: higher = more signal.
The nature of test [8]: small-molecule microarray binders of probe aNog, primary screen, biochemical, biotinylated probe, 635/667 nm fluorescence (AID 1115).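 Also: probe is biotinylated aNog protein used at 0.15 µg/mL for 1 h at 4 C; z-score combines 667 nm fluorescence of each spot with its signal to noise.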 The note with it: higher = more signal.
Test [9] concerns the target Torsin-1A-interacting protein 1 (Homo sapiens) (UniProt Q5JTV8). Description: LAP1 binders from COS7 cell lysate, primary screen, small-molecule microarray, 635/667 nm fluorescence (AID 1116). The following applies: COS7-hLAP1 lysate binding, 635 nm fluorescence, higher = more signal.
For test [10], the target named is Alpha-bungarotoxin (Bungarus multicinctus) (UniProt P60615). Description: alpha-bungarotoxin binders on microarray, profiling panel, artefact control for SMM control protein annotation, biochemical, small-molecule microarray, Alexa647 label, 635/667 nm fluorescence (AID 1117). The following applies: alpha-BTX-A647 binding fluorescence, higher = more signal.
Alpha-bungarotoxin (Bungarus multicinctus), sequence (P60615 whole entry, looked up): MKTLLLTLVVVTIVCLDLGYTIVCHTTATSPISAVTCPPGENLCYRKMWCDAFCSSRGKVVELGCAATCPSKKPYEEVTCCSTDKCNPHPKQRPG

Each structure is given as a SMILES string.

Torsin-1A-interacting protein 1 (Homo sapiens), sequence (Q5JTV8 whole entry, looked up): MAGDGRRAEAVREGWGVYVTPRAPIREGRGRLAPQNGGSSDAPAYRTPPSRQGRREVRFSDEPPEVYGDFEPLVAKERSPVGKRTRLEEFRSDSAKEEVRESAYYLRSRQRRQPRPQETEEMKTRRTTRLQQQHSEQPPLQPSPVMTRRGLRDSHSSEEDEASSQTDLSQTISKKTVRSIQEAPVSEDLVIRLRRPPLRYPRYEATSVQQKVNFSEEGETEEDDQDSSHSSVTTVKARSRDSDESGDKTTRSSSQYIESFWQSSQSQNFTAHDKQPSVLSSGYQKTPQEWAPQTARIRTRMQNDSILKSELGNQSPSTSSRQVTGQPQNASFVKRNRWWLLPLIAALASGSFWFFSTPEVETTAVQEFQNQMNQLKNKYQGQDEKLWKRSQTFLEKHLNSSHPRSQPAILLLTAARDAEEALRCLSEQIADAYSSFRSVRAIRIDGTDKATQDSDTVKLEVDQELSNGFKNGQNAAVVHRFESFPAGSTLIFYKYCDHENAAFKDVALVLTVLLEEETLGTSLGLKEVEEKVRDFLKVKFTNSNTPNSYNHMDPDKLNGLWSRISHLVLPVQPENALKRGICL

Turning to `COCCCNC(=O)[C@@H]1c2ccccc2C(=O)N(Cc2cc(C(F)(F)F)cc(C(F)(F)F)c2)[C@H]1c1ccc(CO)cc1`, the composite z-score is 0.0861 in test [1]; -0.323 in test [3]; 0.0808 in test [4]; 0.232 in [5]; -0.105 in test [6]; 0.0091 in test [7]. Besides, the figures for the composite z-score in test [8], in test [9] and in test [10] were 0.896, 0.208 and -0.543, respectively. For the same compound, in [2], the z-score was -0.293.
Regarding `CCCCN1CC=CC23O[C@@H]4/C=C\CCC(C)OC(=O)C4[C@H]2C(=O)N(C(C)CO)[C@@H]3C1=O` (stereo not given in full), the composite z-score was -1.13 in test [1]; -0.0716 in [3]; -0.325 in test [4]; -1.04 in [5]; -0.178 in test [6]; -0.2 in [7]. The composite z-score in [8] was -0.188; in test [9], 0.201; in test [10], -0.606. Further, in [2], the z-score was determined as 0.263.
For `C=C(CC1([C@@H](NP(=O)(c2ccccc2)c2ccccc2)[C@H]2C[C@@H]2CCN(C(=O)OCC)S(=O)(=O)c2ccc(C)cc2)CC1)c1ccccc1`, the composite z-score is 1.39 in [1]; -0.763 in test [3]; 1.88 in test [4]; 1.07 in test [5]; 0.0267 in test [6]; 0.935 in test [7]. Besides, the composite z-score was 1.06 in test [8], 0.379 in [9] and 0.749 in test [10]. In test [2], the z-score is -2.09.
Take `CCCCCCc1nc(-c2ccc(OC)nc2)cc2c1[Si](C(C)C)(C(C)C)OC2`: the composite z-score is -0.611 in [1]; -0.147 in test [3]; -0.464 in test [4]; 0.0559 in test [5]; -0.0643 in test [6]; -0.262 in [7]. Further, the composite z-score is -0.0965 in test [8], -0.346 in test [9] and 0.502 in test [10]. The same compound returned a z-score in test [2] of 1.09.
On to `C/C=C/CN(C(=O)C#Cc1ccccc1)[C@H](CO[Si](C)(C)C(C)(C)C)c1ccccc1`, for which the composite z-score was 0.0833 in test [1]; -0.594 in test [3]; -0.855 in [4]; -1.76 in test [5]; -0.286 in test [6]; -0.372 in test [7]. The composite z-score in [8] was -0.338; in test [9], -0.721; in test [10] it was -2.16. In addition, the z-score in test [2] was -0.944.
In the case of `CCOC(=O)C[C@H]1[C@H](OC(=O)c2ccc(-c3ccccc3)cc2)[C@@H](NC(=O)CC(C)C)c2cc(OCCCO)ccc2N1C(=O)Cc1ccc(OC)cc1`, the composite z-score in [1] was 0.157; in [3], 0.141; in test [4], 1.05; in test [5], 0.335; in test [6], -0.0523; in test [7] it was -0.2. For the same compound, the composite z-score in test [8] was -0.126; in [9] it was 0.418; in test [10] it was 0.446. This compound also returned a z-score in [2] of -1.84.
Take `O=C1C2C=CC(C(O)c3ccc([N+](=O)[O-])cc3)N(Nc3ccccc3)C2C(=O)N1c1ccccc1` (stereo not given): the composite z-score in test [1] was 0.342; in [3], -0.0424; in test [4], 0.0871; in test [5], -0.447; in test [6] it was -0.0512; in [7] it was 0.284. The results for the composite z-score in [8], in [9] and in test [10] were -0.175, -0.175 and -0.0428, respectively. The same compound gave a z-score in test [2] of 0.649.
Take `CC(C)CNC(=O)[C@@H]1c2ccccc2C(=O)N(Cc2ccccc2)[C@H]1c1ccc(CO)cc1`: the composite z-score was 0.93 in test [1]; -1.35 in test [3]; -0.148 in test [4]; -0.202 in [5]; -0.253 in test [6]; -0.1 in test [7]. In addition, the composite z-score in [8] is 0.127; in test [9], 0.936; in test [10], -0.865. This compound also gave a z-score in [2] of 0.372.
